The source of these data is PubChem BioAssay AID488969 (Vanderbilt High Throughput Screening Facility, 2010).

The full ranking holds about 110,000 compounds; the median of “z-score” is about -0.1, and the highest 2% start at about 2. Many of the other results were omitted from the sample, so the highest values are more common in it than they were. Calls of active or inactive are those of the source.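 The calls were made as follows: active = z-score in the third read window above 3 or below -3; inactive = the rest.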

Sequence of Metabotropic glutamate receptor 8 (Rattus norvegicus) (P70579 whole entry, looked up): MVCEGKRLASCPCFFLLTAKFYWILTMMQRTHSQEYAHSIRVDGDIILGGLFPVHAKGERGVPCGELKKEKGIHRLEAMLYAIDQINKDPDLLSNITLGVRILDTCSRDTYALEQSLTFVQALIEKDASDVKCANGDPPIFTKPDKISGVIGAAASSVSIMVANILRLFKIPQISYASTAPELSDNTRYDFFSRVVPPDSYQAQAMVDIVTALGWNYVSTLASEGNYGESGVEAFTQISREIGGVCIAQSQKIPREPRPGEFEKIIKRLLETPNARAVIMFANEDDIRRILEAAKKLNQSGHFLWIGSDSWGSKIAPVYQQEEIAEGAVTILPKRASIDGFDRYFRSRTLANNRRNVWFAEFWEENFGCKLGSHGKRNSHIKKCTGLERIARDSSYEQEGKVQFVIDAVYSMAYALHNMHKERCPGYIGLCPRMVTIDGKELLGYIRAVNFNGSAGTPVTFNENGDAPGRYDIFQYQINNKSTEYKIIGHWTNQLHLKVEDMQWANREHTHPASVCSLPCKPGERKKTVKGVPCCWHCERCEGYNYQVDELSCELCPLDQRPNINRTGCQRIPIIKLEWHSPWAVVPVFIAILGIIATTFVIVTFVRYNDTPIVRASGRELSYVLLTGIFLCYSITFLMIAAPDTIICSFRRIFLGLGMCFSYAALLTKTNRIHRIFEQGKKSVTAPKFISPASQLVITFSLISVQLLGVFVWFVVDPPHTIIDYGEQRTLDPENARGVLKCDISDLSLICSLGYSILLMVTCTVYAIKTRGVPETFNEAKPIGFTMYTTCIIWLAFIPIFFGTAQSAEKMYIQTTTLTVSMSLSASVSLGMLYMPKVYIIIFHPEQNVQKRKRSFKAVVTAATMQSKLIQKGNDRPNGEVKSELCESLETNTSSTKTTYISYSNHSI

The test has as its target Metabotropic glutamate receptor 8 (Rattus norvegicus) (UniProt P70579). Kind of test: rat mGluR8 modulators via GIRK flux, primary screen, cell-based, thallium flux, HTS (AID 488969). The conditions noted are these: HEK293 rat mGluR8, GIRK (G protein-gated inwardly rectifying potassium channel) thallium flux, FluoZin2; at 10 µM; stronger effect = higher value; submaximal glutamate (EC20) added with thallium.
As to `Cc1ccc(C2CC2C(=O)NNC(=S)Nc2ccc(Cl)cc2)cc1` (configuration not stated), the z-score is 4.55 (active).

`COc1ccc(/C=C2\CCCC(C(=O)C(F)(F)F)=C2O)cc1` displayed a z-score of 2.59.

In turn, `O=C(N/N=C\c1ccc(Sc2ccccn2)o1)c1cccc(F)c1` yielded a z-score of -0.471.

As for `CCCCn1nnc(NC(=O)COc2cc(C)ccc2C(C)C)n1`, the z-score came out at 1.04.

In the case of `O=C1CC(N2CCN(c3nc4ccccc4s3)CC2)C(=O)N1c1cccc(F)c1` (configuration not stated), the z-score was -0.276.

With `COc1ccc(CCC(C)NCC2CCCCC2)cc1` (configuration not stated), the z-score is 0.819.

Compound `CNc1nc(OCC(F)(F)F)nc(N2CCOCC2)n1` gave a z-score of -0.112.

Turning to `COc1ccc(Cn2nnnc2C(c2ccc(C)cc2)N2CCN(C3CCCC3)CC2)cc1` (configuration not stated), the z-score is 0.353.

`C/C(=N\NC(=O)c1nonc1N)c1cccs1`: the z-score was 0.127.

In turn, `COc1ccc(-c2c[n+]3c4n2CCCCC4=C(c2ccccc2)C3)cc1` came in with a z-score of 2.82.

In turn, `CSc1nc(C)cc(Oc2ccc(OCCOc3ccccc3)nn2)n1` gave a z-score of -0.702.

The compound `Oc1[nH]c2ccccc2c1N=Nc1ccc(F)cc1` yielded a z-score of -0.405.

In the case of `COC(=O)Cn1c(=NC(=O)c2ccc(OC)c(OC)c2)sc2cc(OC)ccc21`, the z-score is -0.167.

The compound `COc1ccccc1NC(=O)c1ccc(S(=O)(=O)N(C)C)cc1` came in with a z-score of -0.403.

With `Cc1ccc(O)c(C(=O)/C=C/c2ccc3c(c2)OCCCO3)c1`, the z-score is 0.653.

The compound `CCC(=O)Nc1nc(-c2ccc3c(c2)OCCO3)cs1` displayed a z-score of -0.0358.

Turning to `COc1cc(C2N(c3ccc(F)cc3)C(=O)C3CCCN32)cc(OC)c1OC` (configuration not stated), the z-score came out at 0.416.

On to `CC(C)CCn1c(CN2CCN(Cc3ccccc3)CC2)nc2c1c(=O)n(C)c(=O)n2C`, for which the z-score was 0.709.

With `CC(C)(C)C1CCc2c(C(=O)N/N=C/c3cccs3)csc2C1` (configuration not stated), the z-score was 3.34 (active).

With `NC(=O)CSc1nc2c(sc3ccccc32)c(=O)n1CCCN1CCOCC1`, the z-score came out at 0.869.

Compound `Cc1cc(=O)[nH]c(N/N=C/c2cccs2)n1` showed a z-score of -0.0197.

`O=C1N=C(N2CCN(c3cccc4ccccc34)CC2)S/C1=C/c1cccs1` showed a z-score of -0.0125.

In the case of `COc1ccc(S(=O)(=O)n2ccc(C)n2)cc1C`, the z-score was -0.988.

On to `N/C(Cc1cccs1)=N\OC(=O)COc1ccccc1Cl`, for which the z-score was found to be -2.93.

On to `Cc1cc(NC(=O)c2ccoc2C)no1`, for which the z-score amounted to -0.105.

In turn, `O=C(Oc1cccc2c(OC(=O)N3CCCC3)cccc12)N1CCCC1` registered a z-score of -0.117.

For the compound `Cc1oc(-c2cccc(Cl)c2)nc1CN1CCC(C(=O)NCc2ccco2)CC1`, the z-score was -4.86 (active).

As for `COc1ccc(C(=O)NC(=S)N2CCCCC2)cc1`, the z-score was 3.44 (active).

Turning to `COc1ccc(Cl)cc1NC(=O)C1CC(=O)N(c2ccc(F)cc2)C1` (configuration not stated), the z-score was 0.0135.

`CC(C)(C)n1nc2c(c1NC(=O)c1ccco1)CS(=O)C2` (configuration not stated) displayed a z-score of 0.0777.

Compound `O=C(NCc1ccco1)c1cccc(S(=O)(=O)N2CCc3ccccc32)c1` came in with a z-score of -0.341.

Regarding `C=CCn1c(SCN2C(=O)c3ccccc3C2=O)nc2ccc(Cl)cc2c1=O`, the z-score was 12.6 (active).

Compound `CCCOc1ccc(N2C(=O)CC(N3CCN(c4nc5ccccc5s4)CC3)C2=O)cc1` (configuration not stated) registered a z-score of 0.835.

In turn, `Cc1cccc(-n2c(C)nc3cc(C(=O)NCc4ccc5c(c4)OCO5)ccc32)c1` gave a z-score of 0.471.

`C=CCNC(=O)c1nn2cccnc2c1Cl` had a z-score of -0.068.

For the compound `CCOC(=O)C(CCOc1cccc(CC)c1)C(=O)OCC`, the z-score was -0.709.

Consider `CCC(C)NC(=O)COc1ccc(Br)c(C)c1` (configuration not stated), for which the z-score is 0.482.

Take `Cc1snc(SCC(=O)N/N=C(\N)COc2ccc(F)cc2)c1C#N`: the z-score is 0.165.

As to `Cn1cc(CCC(=O)NCc2ccc3c(c2)OCO3)c2ccccc21`, the z-score is 3.75 (active).

Turning to `COc1cc(/C=C/C(=O)OCC(=O)Nc2ccc(C)c(S(=O)(=O)N3CCCCC3)c2)ccc1O`, the z-score was -0.427.

For `CCC(C)n1c(SCc2ccc([N+](=O)[O-])cc2)nc2ccsc2c1=O` (configuration not stated), the z-score is 0.36.

`COC(=O)c1cc2ccccn2c2c(C(=O)OC)c(C(=O)OC)cc1-2` came in with a z-score of 0.219.

`CCOc1ccc(C(=O)OCCN(CC)CC)cc1` returned a z-score of 0.374.

`COC(=O)N/N=C/c1ccc(OCCSc2ccc(Cl)cc2)c(OC)c1` registered a z-score of 0.427.

Turning to `CCOC(=O)c1c(-c2ccc(Cl)cc2)c(C#N)c(=O)n(N)c1N`, the z-score was -0.497.

As to `CCCN(CCC)C(=S)NC(=O)c1ccc(Cl)cc1Cl`, the z-score is 14.4 (active).

Compound `Cc1nc(-c2ccccc2)sc1-c1n[nH]c(=S)n1C` came in with a z-score of 0.154.

`CC(C)NC(=S)N/N=C/C1=CCC2CC1C2(C)C` (configuration not stated) displayed a z-score of -0.69.

In turn, `Cc1cc(=O)oc2cc(OCC(=O)OCc3nnc(-c4ccccc4)o3)ccc12` gave a z-score of -0.34.

For the compound `CCOC(=O)c1ccc(NC(=O)Nc2ccc(OC)c(OC)c2)cc1`, the z-score is 6.79 (active).

On to `COc1ccc2nc(/N=C/c3c(C)[nH]n(-c4ccc(C)cc4)c3=O)sc2c1`, for which the z-score was 9.39 (active).

As for `O=C(O)c1ccccc1SC1CC(=O)N(C2CCCCC2)C1=O` (configuration not stated), the z-score is -0.0935.

`CC1=CC(=Nc2c(C)n(C)n(-c3ccccc3)c2=O)C=C(C)C1=O`: the z-score was 0.433.

As to `CC(C)(C)c1ccccc1OCCN1CCCC1`, the z-score turned out to be -0.516.

With `CC1CC(C)(C)Nc2ccc(OC(=O)c3ccco3)cc21` (configuration not stated), the z-score worked out at 2.2.

`COc1ccc(C(=S)N2CCCCCC2)cc1` had a z-score of -0.075.

On to `O=C(Nc1ccccc1C(=O)N/N=C/c1ccco1)c1ccccc1Cl`, for which the z-score stood at 0.924.
